# Data from the supplement of paper PMC12282887.
# ± gives the standard deviation of the averaged measurements.
# Key:
# Test in all cases: promoter activity interaction Z-score (Lux/OD deviation from empty-vector control); higher = stronger promoter induction by the compound
# [1] = test system: E. coli BW25113 acrABp lux reporter
# Summary of the method: (§1)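 Wild-type E. coli BW25113 and three single-gene deletion strains, each carrying a low-copy luxCDABE promoter reporter, were grown at 37°C in 40 µl LB Lennox per well of a 384-well plate. Every compound was applied at four 1:2 dilutions in biological duplicates, and OD600 and luminescence were read every 30 min for 12 h. Integration covered 0–8 h for wild type and 1–9 h for deletion strains, and wells under 10% of the median growth value were removed. Scores are Z-transformed residuals of growth-normalised luminescence fitted against a control.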
# [2] = test system: E. coli BW25113 marRABp lux reporter
# Summary of the method: as §1
# [3] = test system: E. coli BW25113 micFp lux reporter
# Summary of the method: as §1
# [4] = test system: E. coli BW25113 ompFp lux reporter
# Summary of the method: as §1
# [5] = test system: E. coli BW25113 robp lux reporter
# Summary of the method: as §1
# [6] = test system: E. coli BW25113 soxSp lux reporter
# Summary of the method: as §1
# [7] = test system: E. coli BW25113 tolCp lux reporter
# Summary of the method: as §1
# [8] = 20.7 µg/ml, genetic background: wild type
# [9] = 20.7 µg/ml, genetic background: ΔmarA
# [10] = 20.7 µg/ml, genetic background: Δrob
# [11] = 20.7 µg/ml, genetic background: ΔsoxS
# [12] = 41.4 µg/ml, genetic background: wild type
# [13] = 41.4 µg/ml, genetic background: ΔmarA
# [14] = 41.4 µg/ml, genetic background: Δrob
# [15] = 41.4 µg/ml, genetic background: ΔsoxS
# [16] = 82.8 µg/ml, genetic background: wild type
# [17] = 82.8 µg/ml, genetic background: ΔmarA
# [18] = 82.8 µg/ml, genetic background: Δrob
# [19] = 82.8 µg/ml, genetic background: ΔsoxS
# [20] = 165.6 µg/ml, genetic background: wild type
# [21] = 165.6 µg/ml, genetic background: ΔmarA
# [22] = 165.6 µg/ml, genetic background: Δrob
# [23] = 165.6 µg/ml, genetic background: ΔsoxS
structure (smiles),measurement,setting,value
CN(C)C(=N)NC(=N)N [Metformin],promoter activity interaction Z-score,[1]; [8],-0.326 ± 0.14
same,promoter activity interaction Z-score,[1]; [9],0.815 ± 0.45
same,promoter activity interaction Z-score,[1]; [10],-0.31 ± 0.23
same,promoter activity interaction Z-score,[1]; [11],-0.0221 ± 0.28
same,promoter activity interaction Z-score,[1]; [12],-0.0908 ± 0.043
same,promoter activity interaction Z-score,[1]; [13],0.174 ± 0.41
same,promoter activity interaction Z-score,[1]; [14],0.377 ± 0.017
same,promoter activity interaction Z-score,[1]; [15],-0.0209 ± 0.61
same,promoter activity interaction Z-score,[1]; [16],-0.145 ± 0.14
same,promoter activity interaction Z-score,[1]; [17],0.000785 ± 1.4
same,promoter activity interaction Z-score,[1]; [18],0.271 ± 0.043
same,promoter activity interaction Z-score,[1]; [19],-0.155 ± 0.2
same,promoter activity interaction Z-score,[1]; [20],-0.249 ± 0.13
same,promoter activity interaction Z-score,[1]; [21],0.575 ± 0.81
same,promoter activity interaction Z-score,[1]; [22],0.41 ± 0.17
same,promoter activity interaction Z-score,[1]; [23],0.11 ± 0.051
same,promoter activity interaction Z-score,[2]; [8],-0.244 ± 0.08
same,promoter activity interaction Z-score,[2]; [9],0.0455 ± 0.11
same,promoter activity interaction Z-score,[2]; [10],-0.139 ± 0.14
same,promoter activity interaction Z-score,[2]; [11],-0.145 ± 0.0015
same,promoter activity interaction Z-score,[2]; [12],-0.1 ± 0.072
same,promoter activity interaction Z-score,[2]; [13],-0.132 ± 0.1
same,promoter activity interaction Z-score,[2]; [14],-0.0299 ± 0.073
same,promoter activity interaction Z-score,[2]; [15],-0.0239 ± 0.17
same,promoter activity interaction Z-score,[2]; [16],-0.104 ± 0.063
same,promoter activity interaction Z-score,[2]; [17],-0.195 ± 0.23
same,promoter activity interaction Z-score,[2]; [18],-0.113 ± 0.043
same,promoter activity interaction Z-score,[2]; [19],-0.0656 ± 0.052
same,promoter activity interaction Z-score,[2]; [20],-0.551 ± 0.065
same,promoter activity interaction Z-score,[2]; [21],-0.242 ± 0.025
same,promoter activity interaction Z-score,[2]; [22],-0.0241 ± 0.2
same,promoter activity interaction Z-score,[2]; [23],0.145 ± 0.22
same,promoter activity interaction Z-score,[3]; [8],-0.368 ± 0.019
same,promoter activity interaction Z-score,[3]; [9],-0.0629 ± 0.04
same,promoter activity interaction Z-score,[3]; [10],-0.153 ± 0.082
same,promoter activity interaction Z-score,[3]; [11],-0.139 ± 0.14
same,promoter activity interaction Z-score,[3]; [12],-0.177 ± 0.23
same,promoter activity interaction Z-score,[3]; [13],-0.102 ± 0.12
same,promoter activity interaction Z-score,[3]; [14],-0.0244 ± 0.0094
same,promoter activity interaction Z-score,[3]; [15],-0.233 ± 0.015
same,promoter activity interaction Z-score,[3]; [16],-0.161 ± 0.16
same,promoter activity interaction Z-score,[3]; [17],-0.0653 ± 0.072
same,promoter activity interaction Z-score,[3]; [18],-0.0658 ± 0.068
same,promoter activity interaction Z-score,[3]; [19],-0.0678 ± 0.068
same,promoter activity interaction Z-score,[3]; [20],-0.544 ± 0.37
same,promoter activity interaction Z-score,[3]; [21],-0.151 ± 0.025
same,promoter activity interaction Z-score,[3]; [22],-0.0629 ± 0.08
same,promoter activity interaction Z-score,[3]; [23],-0.000873 ± 0.19
same,promoter activity interaction Z-score,[4]; [8],-0.191 ± 0.037
same,promoter activity interaction Z-score,[4]; [9],0.332 ± 0.047
same,promoter activity interaction Z-score,[4]; [10],-0.324 ± 0.2
same,promoter activity interaction Z-score,[4]; [11],-0.0538 ± 0.13
same,promoter activity interaction Z-score,[4]; [12],-0.037 ± 0.014
same,promoter activity interaction Z-score,[4]; [13],-0.125 ± 0.2
same,promoter activity interaction Z-score,[4]; [14],0.267 ± 0.2
same,promoter activity interaction Z-score,[4]; [15],0.0362 ± 0.37
same,promoter activity interaction Z-score,[4]; [16],0.036 ± 0.056
same,promoter activity interaction Z-score,[4]; [17],0.0389 ± 0.14
same,promoter activity interaction Z-score,[4]; [18],0.322 ± 0.37
same,promoter activity interaction Z-score,[4]; [19],0.0576 ± 0.088
same,promoter activity interaction Z-score,[4]; [20],-0.153 ± 0.11
same,promoter activity interaction Z-score,[4]; [21],0.766 ± 0.041
same,promoter activity interaction Z-score,[4]; [22],0.44 ± 0.62
same,promoter activity interaction Z-score,[4]; [23],0.813 ± 0.41
same,promoter activity interaction Z-score,[5]; [8],0.282 ± 0.18
same,promoter activity interaction Z-score,[5]; [9],0.497 ± 0.0053
same,promoter activity interaction Z-score,[5]; [10],-0.187 ± 0.91
same,promoter activity interaction Z-score,[5]; [11],0.397 ± 1.1
same,promoter activity interaction Z-score,[5]; [12],-0.109 ± 0.24
same,promoter activity interaction Z-score,[5]; [13],0.171 ± 0.31
same,promoter activity interaction Z-score,[5]; [14],0.416 ± 0.36
same,promoter activity interaction Z-score,[5]; [15],0.638 ± 1.1
same,promoter activity interaction Z-score,[5]; [16],0.336 ± 0.065
same,promoter activity interaction Z-score,[5]; [17],0.0784 ± 0.21
same,promoter activity interaction Z-score,[5]; [18],0.39 ± 0.41
same,promoter activity interaction Z-score,[5]; [19],0.405 ± 0.19
same,promoter activity interaction Z-score,[5]; [20],-0.305 ± 0.39
same,promoter activity interaction Z-score,[5]; [21],0.28 ± 0.035
same,promoter activity interaction Z-score,[5]; [22],0.519 ± 0.11
same,promoter activity interaction Z-score,[5]; [23],0.649 ± 0.18
same,promoter activity interaction Z-score,[6]; [8],-0.232 ± 0.14
same,promoter activity interaction Z-score,[6]; [9],0.132 ± 0.02
same,promoter activity interaction Z-score,[6]; [10],-0.07 ± 0.0035
same,promoter activity interaction Z-score,[6]; [11],0.26 ± 0.056
same,promoter activity interaction Z-score,[6]; [12],-0.046 ± 0.095
same,promoter activity interaction Z-score,[6]; [13],0.0673 ± 0.055
same,promoter activity interaction Z-score,[6]; [14],0.0305 ± 0.041
same,promoter activity interaction Z-score,[6]; [15],0.0287 ± 0.19
same,promoter activity interaction Z-score,[6]; [16],0.0138 ± 0.19
same,promoter activity interaction Z-score,[6]; [17],-0.0135 ± 0.017
same,promoter activity interaction Z-score,[6]; [18],0.0262 ± 0.22
same,promoter activity interaction Z-score,[6]; [19],-0.0818 ± 0.083
same,promoter activity interaction Z-score,[6]; [20],-0.199 ± 0.039
same,promoter activity interaction Z-score,[6]; [21],-0.0313 ± 0.093
same,promoter activity interaction Z-score,[6]; [22],-0.191 ± 0.24
same,promoter activity interaction Z-score,[6]; [23],0.0168 ± 0.089
same,promoter activity interaction Z-score,[7]; [8],-0.594 ± 0.2
same,promoter activity interaction Z-score,[7]; [9],1.15 ± 1.7
same,promoter activity interaction Z-score,[7]; [10],-0.505 ± 0.25
same,promoter activity interaction Z-score,[7]; [11],-0.306 ± 0.74
same,promoter activity interaction Z-score,[7]; [12],-0.0152 ± 1.1
same,promoter activity interaction Z-score,[7]; [13],-0.186 ± 1
same,promoter activity interaction Z-score,[7]; [14],0.0225 ± 0.69
same,promoter activity interaction Z-score,[7]; [15],-0.32 ± 0.57
same,promoter activity interaction Z-score,[7]; [16],0.0793 ± 0.27
same,promoter activity interaction Z-score,[7]; [17],0.276 ± 0.67
same,promoter activity interaction Z-score,[7]; [18],-0.546 ± 0.36
same,promoter activity interaction Z-score,[7]; [19],0.0771 ± 1.1
same,promoter activity interaction Z-score,[7]; [20],-0.144 ± 0.74
same,promoter activity interaction Z-score,[7]; [21],0.284 ± 1.1
same,promoter activity interaction Z-score,[7]; [22],-0.698 ± 0.026
same,promoter activity interaction Z-score,[7]; [23],0.3 ± 0.58
